Results on 32 compounds are retold here after PubChem BioAssay (NCI).

“And” between values parts separate entries of the source, which are not always exact repeats. Equal values may be shown once. The panel holds about 83,000 compounds, 20% with a hit somewhere; the sample as a whole holds those more often.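 Values shown are percent growth following 48 h exposure of cells in 96-well plates to a single concentration of compound; below 10 was considered active.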 The source made the active and inactive calls. *1 amine or outer side, *2 acyl side, *3 side chain or, on linkers, in order; H or OH if unused. Where a SMILES comes first, the peptide text is derived from it. Bridges are numbered along the chain shown (N, C = ends). Roman numbers before positions name the chains, in order. [ ]: non-standard residue; d: D form. Actinocin(1to9) = Cc1c2oc3c(C)ccc(C(=O)[*:2])c3nc-2c(C(=O)[*:1])c(N)c1=O; NMeV = CN[CH](C(=O)O)C(C)C; Sar = CNCC(=O)O

The first test relates to HT29 colon. In words: NCI-60 one-dose screen, 48 h (100 = growth as untreated, 0 = no growth, -100 = all killed). Particulars: 10 µM unless noted.
Regarding `C/C(=N\NC(=S)N1CC2CCC(CC2)C1)c1ccccn1`, the growth is 6.46% (active). Still for that read-out and setting: as for `O=C(Nc1cccc(C(F)(F)F)c1)Oc1ccc(Cl)c2cccnc12`, the figure is 74.3% (inactive). Still for that read-out and setting: as for `N=C(N)Sc1cccc[n+]1[O-]`, the figure is 50.3% (inactive); as for `CCC(C)C1NC(=O)C(NC(=O)c2c3nc4c(C(=O)NC5C(=O)NC(C(C)CC)C(=O)N6CCCC6C(=O)N(C)CC(=O)N(C)C(C(C)C)C(=O)OC5C)ccc(C)c4oc-3c(C)c(=O)c2N)C(C)OC(=O)C(C(C)C)N(C)C(=O)CN(C)C(=O)C2CCCN2C1=O` (stereo unspecified) (I: TIP[Sar][NMeV] / II: TIP[Sar][NMeV]; ester I:1-I:C, II:1-II:C; linker I:N-II:N via Actinocin(1to9); configuration not given here), 0.216% (active); as for `COc1ccc(NC(=O)/C(=C/N2C(=O)/C(=C/c3ccc(OC)c(OC)c3)NC2=S)C(C)=O)cc1`, 92.8% (inactive). Still for that read-out and setting: the value for `O=C1C=CC(=O)c2c(O)c(CO)c(CO)c(O)c21` was 60% (inactive); that for `CCCCCCCCCCCC1=NCCCN1CCCC` was 86.1% (inactive); that for `CN(C)c1ccc(C(C#N)(c2ccccc2)c2ccc(N(C)C)cc2)cc1` was 14.6% (inactive).

With `O=C(Nc1ccc(Cl)c(Cl)c1)OCc1ccco1`, the growth was 34% (inactive). Still for that read-out and setting: the value for `O=C1/C(=C/c2ccccc2)CCC/C1=C\c1ccccc1` was 30.5% (inactive). The same measure, in the same setting: the value for `N#Cc1c2ccccc2nc2ccccc12` was 110% (inactive); that for `CCOC(=O)C1(C)CCCC1N` (stereo unspecified) was 116% (inactive). Turning to `Cc1cc(=O)oc2cc(O)cc(O)c12`, the growth is 107% (inactive). Same read-out and setting: as for `NNc1cccc([N+](=O)[O-])c1`, the figure is 99.6% (inactive). Same read-out and setting: the value for `N#CCc1cccc2ccccc12` was 96% (inactive).

In the case of `CC1(C)N=c2cc3c(cc2N1c1ccc(Cl)cc1)=Nc1ccccc1N3c1ccc(Cl)cc1`, the growth was 60.4% (inactive). Still for that read-out and setting: the value for `Oc1ccc2ccccc2c1N=Nc1nccs1` was 34.7% (inactive); that for `NC(=S)N/N=C\c1nccc2c(N)cccc12` was 37.9% (inactive).

Regarding `COC(=O)C(=[N+]=[N-])C(=O)c1ccc([N+](=O)[O-])o1`, the growth was 61.5% (inactive).

As to `OC(c1cc(-c2ccc(C(F)(F)F)cc2)nc(C(F)(F)F)c1)C1CCCCN1` (stereo unspecified), the growth was -49.8% (active) and -67.9% (active) and -54.8% (active).

For `O=C1Nc2ccc(Br)cc2C1=O`, the growth is 100% (inactive).

Take `C/C=C/c1cc2c(c(=O)o1)C(=O)[C@@H](O)[C@H](C)O2`: the growth was 13% (inactive). Regarding `Nc1cccc2cccc([N+](=O)[O-])c12`, the growth was 106% (inactive). Same read-out and setting: as for `COc1cccc2c1C(=O)c1c(O)c3c(c(O)c1C2=O)C[C@@](O)(C(=O)CO)C[C@@H]3OC1CC(OC(C)=O)C(OC(C)=O)C(C)O1` (stereo partly specified), the figure is -59% (active); as for `O=C1C=CC(=O)N1c1ccccc1`, 103% (inactive). Same read-out and setting: the value for `CCOC(=O)C1=C(C(=O)c2ccccc2)C(c2cccc([N+](=O)[O-])c2)C(C(=O)c2ccccc2)=C(C(=O)OCC)N1` was 94.3% (inactive); that for `N#C/C(=N\Nc1ccc(Cl)cc1)C(=O)C1CC1` was 67.6% (inactive); that for `Cc1cc(N/N=C/c2ccccn2)nc2ccccc12` was 20.3% (inactive). On to `O=C1C(=O)c2cccnc2-c2ncccc21`, for which the growth was -62.9% (active).

Regarding `CC(CSc1n[nH]c(=S)s1)c1ccccc1` (stereo unspecified), the growth was 126% (inactive).

For `CC/C(=C(/CC)c1ccc(O)cc1)c1ccc(O)cc1`, the growth is 71.5% (inactive). For `CCOC(=O)C1=NN(c2ccccc2)C(=O)/C1=C\N1C(=O)/C(=C/c2cccc(O)c2)SC1=S`, the growth is 111% (inactive).

In another test the test system is SNB-75 CNS. The test is described as above. Particulars: 10 µM unless noted.
In the case of `C/C(=N\NC(=S)N1CC2CCC(CC2)C1)c1ccccn1`, the growth was 33.8% (inactive). Take `N=C(N)Sc1cccc[n+]1[O-]`: the growth is 61.5% (inactive).

In the case of `CCC(C)C1NC(=O)C(NC(=O)c2c3nc4c(C(=O)NC5C(=O)NC(C(C)CC)C(=O)N6CCCC6C(=O)N(C)CC(=O)N(C)C(C(C)C)C(=O)OC5C)ccc(C)c4oc-3c(C)c(=O)c2N)C(C)OC(=O)C(C(C)C)N(C)C(=O)CN(C)C(=O)C2CCCN2C1=O` (stereo unspecified) (I: TIP[Sar][NMeV] / II: TIP[Sar][NMeV]; ester I:1-I:C, II:1-II:C; linker I:N-II:N via Actinocin(1to9); configuration not given here), the growth was -87.2% (active).

As for `COc1ccc(NC(=O)/C(=C/N2C(=O)/C(=C/c3ccc(OC)c(OC)c3)NC2=S)C(C)=O)cc1`, the growth was 38.1% (inactive).

In the case of `CCCCCCCCCCCC1=NCCCN1CCCC`, the growth was 102% (inactive). On the same count and under the same terms, as for `CN(C)c1ccc(C(C#N)(c2ccccc2)c2ccc(N(C)C)cc2)cc1`, the figure is 57.1% (inactive); as for `O=C(Nc1ccc(Cl)c(Cl)c1)OCc1ccco1`, 8.5% (active). For `N#Cc1c2ccccc2nc2ccccc12`, the growth is 97.8% (inactive). Same read-out and setting: the value for `CCOC(=O)C1(C)CCCC1N` (stereo unspecified) was 86.3% (inactive). Still for that read-out and setting: as for `Cc1cc(=O)oc2cc(O)cc(O)c12`, the figure is 98.2% (inactive). With `Oc1ccc2ccccc2c1N=Nc1nccs1`, the growth was 43.3% (inactive).

For the compound `NC(=S)N/N=C\c1nccc2c(N)cccc12`, the growth was 13.6% (inactive). On the same count and under the same terms, the value for `COC(=O)C(=[N+]=[N-])C(=O)c1ccc([N+](=O)[O-])o1` was 103% (inactive); that for `OC(c1cc(-c2ccc(C(F)(F)F)cc2)nc(C(F)(F)F)c1)C1CCCCN1` (stereo unspecified) was 18.6% (inactive) and -18% (active) and 46.3% (inactive); that for `O=C1Nc2ccc(Br)cc2C1=O` was 92.7% (inactive). Same read-out and setting: as for `Nc1cccc2cccc([N+](=O)[O-])c12`, the figure is 81.8% (inactive); as for `COc1cccc2c1C(=O)c1c(O)c3c(c(O)c1C2=O)C[C@@](O)(C(=O)CO)C[C@@H]3OC1CC(OC(C)=O)C(OC(C)=O)C(C)O1` (stereo partly specified), -30.9% (active); as for `CCOC(=O)C1=C(C(=O)c2ccccc2)C(c2cccc([N+](=O)[O-])c2)C(C(=O)c2ccccc2)=C(C(=O)OCC)N1`, 88.4% (inactive). For `N#C/C(=N\Nc1ccc(Cl)cc1)C(=O)C1CC1`, the growth is 56.5% (inactive).

As for `Cc1cc(N/N=C/c2ccccn2)nc2ccccc12`, the growth is 30.8% (inactive). Take `O=C1C(=O)c2cccnc2-c2ncccc21`: the growth was -13.3% (active). As for `CC(CSc1n[nH]c(=S)s1)c1ccccc1` (stereo unspecified), the growth is 85.1% (inactive). Same read-out and setting: as for `CC/C(=C(/CC)c1ccc(O)cc1)c1ccc(O)cc1`, the figure is 51.8% (inactive); as for `CCOC(=O)C1=NN(c2ccccc2)C(=O)/C1=C\N1C(=O)/C(=C/c2cccc(O)c2)SC1=S`, 97.2% (inactive).
